Results on 8 compounds are retold here after PubChem BioAssay (Tox21).

Unmarked numbers belong to inactive results. Calls of active or inactive are those of the source. Unless noted, calls follow the shape of the dose curve; as a rule, active = well fitted curve in the direction sought with a large enough effect in the repeat runs; inconclusive = weak or mixed curves; inactive = no such curve, though single readings can be large; an effect the other way counts as inactive or inconclusive.

Experiment [1] in a line: qHTS assay to identify small molecule antagonists of the thyroid receptor (TR) signaling pathway (AID 743065). Also: nearly all actives have a fitted effect of over 55% in size. Also: potency is read from the fitted curve at half-maximal effect. The method in brief: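 GH3.TRE-Luc rat pituitary cells carrying two TR response elements driving luciferase were plated for 4 h, given compound plus 1 nM T3 (final), and incubated 23.5 h at 37 C. ONE-Glo luminescence measured reporter inhibition; CellTiter-Fluor fluorescence tracked cytotoxicity.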

For experiment [2], the system named is thyroid hormone receptor (rat, GH3 cells). The experiment can be described thus: qHTS assay to identify small molecule agonists of the thyroid receptor (TR) signaling pathway (AID 743066; calls by dose curve). On the technique in general: Quantitative high-throughput screening tests each substance at several concentrations.
Experiment [3] has as its target Estrogen receptor (Homo sapiens) (UniProt P03372). The experiment can be described thus: qHTS assay to identify small molecule antagonists of the estrogen receptor alpha (ER-alpha) signaling pathway (AID 743069; active = well fitted curve in the direction sought with a large enough effect in the signal ratio in the repeat runs, not every such curve was filed as active; inconclusive = weak or mixed curves, or effect the other way; inactive = no such curve, though single readings can be large or run the other way; the % refers to the signal ratio). The method in brief: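 Screening used a UAS-driven beta-lactamase reporter integrated into HEK293 cells expressing ER-alpha, stimulated with 17beta-estradiol alongside test compounds over 18 hr at 37C; signal came from LiveBLAzer B/G FRET fluorescence.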

The target is the same in experiment [4]. The experiment can be described thus: qHTS assay to identify small molecule agonists of the estrogen receptor alpha (ER-alpha) signaling pathway (AID 743075; calls by dose curve; also: potency is read from the fitted curve at half-maximal effect).
Experiment [5] shares this target. The experiment can be described thus: qHTS assay to identify small molecule agonists of the estrogen receptor alpha (ER-alpha) signaling pathway using the BG1 cell line (AID 743079). Also: nearly all actives have a fitted effect of over 20% in size. Also: potency is read from the fitted curve at half-maximal effect. As to conditions: BG1Luc4E2 cells, ERE-luciferase agonist, 22 h.
A short description of experiment [6]: qHTS assay to identify small molecule antagonists of the estrogen receptor alpha (ER-alpha) signaling pathway using the BG1 cell line (AID 743080; calls by dose curve;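 also: BG1 cells stimulated with 17beta-estradiol alongside compound; nearly all actives have a fitted effect of over 25% in size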; also: potency is read from the fitted curve at half-maximal effect). The method in brief:
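BG1-Luc-4E2 cells (endogenous full-length ER-alpha, 4xERE luciferase) hormone-starved 5 days in charcoal-stripped FBS, plated 4,000/well for 24 h, then compound plus 17beta-estradiol for 21.5 h at 37 C; ONE-Glo luminescence read.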

Experiment [7] is described as follows: qHTS assay to identify small molecule antagonists of the estrogen receptor alpha (ER-alpha) signaling pathway using the BG1 cell line - cell viability counter screen (AID 743081).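 Also: compound given together with 17beta-estradiol as the ER stimulus; nearly all actives have a fitted effect of over 45% in size.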
The target in another experiment is Aromatase (Homo sapiens) (UniProt P11511). The experiment can be described thus: qHTS assay to identify aromatase inhibitors (AID 743083). Also: nearly all actives have a fitted effect of over 55% in size. Also: potency is read from the fitted curve at half-maximal effect.
Sequence of Aromatase (Homo sapiens) (P11511 whole entry, looked up): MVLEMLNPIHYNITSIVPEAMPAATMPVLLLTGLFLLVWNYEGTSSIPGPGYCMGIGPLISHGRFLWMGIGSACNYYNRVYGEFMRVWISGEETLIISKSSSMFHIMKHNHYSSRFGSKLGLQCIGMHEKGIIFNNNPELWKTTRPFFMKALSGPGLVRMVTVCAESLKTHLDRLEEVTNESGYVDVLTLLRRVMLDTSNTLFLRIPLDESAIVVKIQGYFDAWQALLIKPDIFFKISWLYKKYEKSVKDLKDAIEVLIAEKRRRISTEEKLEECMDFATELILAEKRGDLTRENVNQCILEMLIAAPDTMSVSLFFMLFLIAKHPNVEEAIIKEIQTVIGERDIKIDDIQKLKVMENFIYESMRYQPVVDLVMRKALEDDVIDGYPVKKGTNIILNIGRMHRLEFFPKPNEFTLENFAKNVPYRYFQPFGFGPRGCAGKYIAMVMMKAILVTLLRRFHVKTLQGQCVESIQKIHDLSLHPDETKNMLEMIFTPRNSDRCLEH
The nature of experiment [8]: qHTS assay to identify aromatase inhibitors - cell viability counter screen (AID 743084).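 Also: cells stimulated with testosterone during compound exposure; nearly all actives have a fitted effect of over 55% in size.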 Also: potency is read from the fitted curve at half-maximal effect.
Experiment [9] deals with Aryl hydrocarbon receptor (Homo sapiens) (UniProt P35869). The experiment can be described thus: qHTS assay to identify small molecule that activate the aryl hydrocarbon receptor (AhR) signaling pathway (AID 743085). Also: nearly all actives have a fitted effect of over 15% in size. Also: potency is read from the fitted curve at half-maximal effect.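 As to activation: HG2L7.5c1 human HepG2 liver cells with stably integrated DRE-driven firefly reporter.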 In a few lines:
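24 h compound exposure, 37C, HepG2-derived HG2L7.5c1 cells with DRE-responsive luciferase. Readouts: fluorescence viability, then luminescence at room temperature after 30 min.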

The nature of experiment [10]: qHTS assay to identify small molecule that activate the aryl hydrocarbon receptor (AhR) signaling pathway - cell viability counter screen (AID 743086).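 Also: HepG2 liver cells carrying the AhR DRE luciferase reporter; nearly all actives have a fitted effect of over 45% in size.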 The method in brief:
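HepG2-AhR-luc (HG2L7.5c1) cells, 4000/well, were preincubated 5 h at 37C, exposed to compound in qHTS format for 24 hr at 37C, then given CellTiter-Fluor for 30 min; viability was read as fluorescence in the reporter wells.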

Experiment [11] concerns the target Peroxisome proliferator-activated receptor gamma (Homo sapiens) (UniProt P37231). The experiment can be described thus: qHTS assay to identify small molecule agonists of the peroxisome proliferator-activated receptor gamma (PPARg) signaling pathway (AID 743094; active = well fitted activation curve with a large enough effect in the signal ratio in the repeat runs, not every such curve was filed as active; inconclusive = weak or mixed curves, or effect the other way; inactive = no such curve, though single readings can be large or run the other way; the % refers to the signal ratio). The method in brief: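 Reporter activation was scored by fluorescence of cleaved LiveBLAzer B/G substrate (1 h, room temperature) in PPARg-bla HEK293H cells previously treated 17 h at 37C with DMSO-dissolved compounds.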

Experiment [12] shares this target. The experiment can be described thus: qHTS assay to identify small molecule antagonists of the peroxisome proliferator-activated receptor gamma (PPARg) signaling pathway (AID 743191; calls by dose curve; also: nearly all actives have a fitted effect of over 30% in size). The method in brief:
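GeneBLAzer PPARg UAS-bla HEK293H cells carrying a UAS-driven beta-lactamase reporter were plated at 3000 cells/well, preincubated 5 h at 37C, then given compound for 17 h at 37C; LiveBLAzer B/G FRET substrate was read after 1 h at room temperature.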

Experiment [13] in a line: qHTS assay to identify small molecule antagonists of the peroxisome proliferator-activated receptor gamma (PPARg) signaling pathway - cell viability counter screen (AID 743194). Also: nearly all actives have a fitted effect of over 55% in size. As to conditions: Potency: co-treated with 50 nM rosiglitazone. The method in brief:
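PPARg-UAS-bla HEK293H cells were plated, rested 5 h at 37 C, then treated with compounds plus rosiglitazone (50 nM final) for 17 h at 37 C; viability was then read by CellTiter-Glo luminescence after 30 min at room temperature.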

A short description of experiment [14]: qHTS assay for small molecule agonists of the antioxidant response element (ARE) signaling pathway (AID 743202; active = well fitted activation curve with a large enough effect in the signal ratio in the repeat runs, not every such curve was filed as active; inconclusive = weak or mixed curves, or effect the other way; inactive = no such curve, though single readings can be large or run the other way; the % refers to the signal ratio; also: potency is read from the fitted curve at half-maximal effect). In a few lines:
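Steps: seed ARE-bla HepG2 cells (2,000/well); incubate 5 h at 37 C; add compounds by pin tool; incubate 16 h at 37 C; add FRET substrate; read fluorescence after 2 h at RT.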

The nature of experiment [15]: qHTS assay for small molecule agonists of the antioxidant response element (ARE) signaling pathway - cell viability counter screen (AID 743203; calls by dose curve; also: nearly all actives have a fitted effect of over 55% in size). The method in brief: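 Viability counter screen: stably transfected ARE-bla HepG2 line, 16 hrs compound exposure at 37C/5% CO2, ATP-based CellTiter-Glo luminescence measured in the reporter wells.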
Experiment [16] can be described thus: qHTS assay for small molecule activators of the heat shock response signaling pathway (AID 743210; active = well fitted activation curve with a large enough effect in the signal ratio in the repeat runs, with a control signal flat, not every such curve was filed as active; inconclusive = weak or mixed curves; the % refers to the signal ratio;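 also: HeLa cells with beta-lactamase reporter driven by heat shock elements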). The method in brief:
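Activation of heat shock element-controlled beta-lactamase expression is measured in HeLa cells by LiveBLAzer FRET fluorescence, with compound exposure lasting 5 h at 37 C and substrate loading 2.5 h at room temperature.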

The nature of experiment [17]: qHTS assay to identify small molecule agonists of the peroxisome proliferator-activated receptor delta (PPARd) signaling pathway - cell viability counter screen (AID 743211). Also: nearly all actives have a fitted effect of over 55% in size. Also: potency is read from the fitted curve at half-maximal effect. In a few lines: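 Luminescent ATP viability assay (CellTiter-Glo, 30 min RT) in UAS-bla HEK293H cells carrying the PPAR delta reporter construct, 3000 cells/well, after a 17 h compound treatment at 37 C.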

Experiment [18] in a line: qHTS assay to identify small molecule antagonists of the estrogen receptor alpha (ER-alpha) signaling pathway - cell viability counter screen (AID 743074; calls by dose curve; also: nearly all actives have a fitted effect of over 45% in size).
A short description of experiment [19]: qHTS assay for small molecule activators of the heat shock response signaling pathway - cell viability counter screen (AID 743209). Also: nearly all actives have a fitted effect of over 50% in size. In a few lines:
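Viability of HSE-bla HeLa cells is measured with CellTiter-Glo in the wells already used for the reporter read. Compound exposure lasts 5 h at 37 C, and luminescence is read after 30 min at room temperature.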
% is scaled to controls: 0 for no effect and ±100 for the full control effect.

Sequence of Peroxisome proliferator-activated receptor gamma (Homo sapiens) (P37231 whole entry, looked up): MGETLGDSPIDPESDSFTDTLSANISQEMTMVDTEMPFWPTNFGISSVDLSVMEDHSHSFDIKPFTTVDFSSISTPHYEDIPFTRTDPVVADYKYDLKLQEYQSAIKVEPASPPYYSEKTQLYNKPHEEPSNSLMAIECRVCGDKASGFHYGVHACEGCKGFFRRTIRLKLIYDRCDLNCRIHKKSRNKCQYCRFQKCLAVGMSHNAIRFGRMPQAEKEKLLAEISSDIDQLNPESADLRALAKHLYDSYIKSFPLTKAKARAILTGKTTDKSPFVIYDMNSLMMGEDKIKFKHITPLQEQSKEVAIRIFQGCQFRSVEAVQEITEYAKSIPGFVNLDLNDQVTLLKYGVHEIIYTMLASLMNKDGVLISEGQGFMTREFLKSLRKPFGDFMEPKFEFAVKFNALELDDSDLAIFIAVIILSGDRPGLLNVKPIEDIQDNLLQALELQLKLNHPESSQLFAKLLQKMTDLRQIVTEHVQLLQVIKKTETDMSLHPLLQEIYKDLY
Sequence of Estrogen receptor (Homo sapiens) (P03372 whole entry, looked up): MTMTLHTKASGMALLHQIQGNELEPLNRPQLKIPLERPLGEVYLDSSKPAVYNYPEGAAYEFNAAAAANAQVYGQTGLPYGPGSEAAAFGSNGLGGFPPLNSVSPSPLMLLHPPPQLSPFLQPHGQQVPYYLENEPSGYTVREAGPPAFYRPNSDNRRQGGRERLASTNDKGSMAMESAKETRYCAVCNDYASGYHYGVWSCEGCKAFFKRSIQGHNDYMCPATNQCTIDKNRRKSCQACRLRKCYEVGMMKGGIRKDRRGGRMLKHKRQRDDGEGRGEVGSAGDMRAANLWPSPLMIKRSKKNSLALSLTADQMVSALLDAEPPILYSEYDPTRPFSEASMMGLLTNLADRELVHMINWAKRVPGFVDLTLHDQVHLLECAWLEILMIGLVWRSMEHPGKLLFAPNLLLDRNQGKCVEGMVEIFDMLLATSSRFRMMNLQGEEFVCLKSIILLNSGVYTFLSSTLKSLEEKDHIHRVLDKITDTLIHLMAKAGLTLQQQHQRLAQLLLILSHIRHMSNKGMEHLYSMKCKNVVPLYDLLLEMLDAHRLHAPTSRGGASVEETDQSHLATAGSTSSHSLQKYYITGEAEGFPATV
Sequence of Aryl hydrocarbon receptor (Homo sapiens) (P35869 whole entry, looked up): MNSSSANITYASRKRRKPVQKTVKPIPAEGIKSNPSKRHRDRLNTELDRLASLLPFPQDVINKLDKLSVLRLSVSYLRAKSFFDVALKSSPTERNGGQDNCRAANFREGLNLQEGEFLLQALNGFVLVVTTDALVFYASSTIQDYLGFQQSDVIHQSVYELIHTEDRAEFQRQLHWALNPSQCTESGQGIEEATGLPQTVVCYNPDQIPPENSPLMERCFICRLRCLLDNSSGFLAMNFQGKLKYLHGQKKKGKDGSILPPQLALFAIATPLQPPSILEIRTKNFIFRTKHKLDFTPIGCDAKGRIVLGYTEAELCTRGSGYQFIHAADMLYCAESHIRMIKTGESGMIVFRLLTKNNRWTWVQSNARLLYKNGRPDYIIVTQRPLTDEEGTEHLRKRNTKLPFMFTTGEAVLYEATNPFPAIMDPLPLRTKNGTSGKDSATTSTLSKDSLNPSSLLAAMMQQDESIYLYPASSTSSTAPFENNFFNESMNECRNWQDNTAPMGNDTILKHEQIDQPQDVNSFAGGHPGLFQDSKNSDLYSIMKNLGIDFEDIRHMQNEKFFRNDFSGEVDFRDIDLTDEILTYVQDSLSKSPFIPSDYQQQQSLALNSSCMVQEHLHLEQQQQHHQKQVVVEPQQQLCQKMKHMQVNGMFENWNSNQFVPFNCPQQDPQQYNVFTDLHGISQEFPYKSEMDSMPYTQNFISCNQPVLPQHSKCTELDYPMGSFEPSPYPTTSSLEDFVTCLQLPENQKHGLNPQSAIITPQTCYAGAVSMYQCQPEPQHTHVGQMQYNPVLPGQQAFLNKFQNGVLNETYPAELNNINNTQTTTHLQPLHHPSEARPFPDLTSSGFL

For `CSc1ccc(C(=O)C(C)(C)N2CCOCC2)cc1`, the Potency entry (in experiment [1]; in experiment [2]; in [3]; in [6]; in [7]; in the experiment with Aromatase (Homo sapiens)) was “inactive” in each case. For the same compound, the Potency entry in experiment [8], in [9], in experiment [12], in experiment [13], in [14] and in [15] was “inactive” throughout. Also, the Potency result in experiment [17] was “inactive”. Further, the Potency was 61.6 µM [inconclusive] (active) in [4] and 3.44 µM (active) in experiment [5]. Besides, the result in experiment [10], in [11] and in [16] was inactive.
On to `CC1(C)CON(Cc2ccccc2Cl)C1=O`, for which the Potency result in experiment [1], in experiment [2], in [3], in experiment [4], in experiment [6] and in [7] was “inactive” each time. Also, the Potency entry (with Aromatase (Homo sapiens); in experiment [8]; in [9]; in experiment [12]; in [13]; in [15]) was “inactive” in each case. Further, the Potency result in experiment [19] and in experiment [17] was “inactive” each time. The compound was called inactive in experiment [18], in [10], in experiment [11] and in experiment [16].
Regarding `CC1=C(C(=O)Nc2ccccc2)S(=O)(=O)CCO1`, the Potency in [1] was 27.3 µM (active); in [6], 76.9 µM (active); with Aromatase (Homo sapiens), 48.5 µM (active); in experiment [8], 30.6 µM (active); in experiment [14], 1.93 µM (active); in experiment [17], 54.9 µM (active). Also, the Potency entry in experiment [2], in [3], in experiment [4], in experiment [7], in [9] and in experiment [15] was “inactive” in each case. The Potency entry in experiment [19] is “inactive”. The compound was classed as inactive in [18] and in experiment [10].
`c1coc(-c2nc3ccccc3[nH]2)c1`: the Potency result (in experiment [1]; in [2]; in [3]; in [7]; in the experiment with Aromatase (Homo sapiens); in experiment [8]) was “inactive” each time. The Potency entry in experiment [12], in experiment [13], in [14], in experiment [15] and in experiment [19] was “inactive” in each case. Also, the outcome in experiment [18], in [10], in [11] and in experiment [16] was inactive. The Potency in experiment [5] and in experiment [9] was 30.6 µM (active) throughout.
Consider `Nc1cc(Cl)ccc1O`, for which the Potency is 59.1 µM (active) in experiment [1], 7.45 µM (active) in [6] and 29.6 µM (active) in experiment [9]. The Potency result (in experiment [2]; in experiment [3]; in [4]; in experiment [7]; with Aromatase (Homo sapiens); in experiment [8]) was “inactive” throughout. For the same compound, the Potency result in experiment [19] and in [17] was “inactive” throughout. Further, the activation in experiment [5] (at 70.3 µM (top of the series)) was -2.11%. For the same compound, the compound was called inactive in experiment [10] and in experiment [16].
As for `O=C1OC(=O)C2C1C1(Cl)C(Cl)=C(Cl)C2(Cl)C1(Cl)Cl` (centres undefined), the Potency entry in [1], in [2], in [3], in experiment [4], in experiment [6] and in experiment [7] was “inactive” each time. In addition, the Potency entry (in the experiment with Aromatase (Homo sapiens); in [8]; in experiment [9]; in experiment [12]; in experiment [13]; in [14]) was “inactive” in each case. Moreover, the Potency result in experiment [15] and in experiment [17] was “inactive” throughout. The activation in experiment [5] (at 95 µM (top of the series)) is -12.2%. In addition, the outcome in [10], in [11] and in experiment [16] was inactive.
In the case of `c1cc[c]([Hg][c]2ccccc2)cc1`, the Potency in [1] was 3.06 µM (active). The Potency result (in experiment [2]; in experiment [3]; in experiment [4]; in [7]; with Aromatase (Homo sapiens); in experiment [8]) was “inactive” each time. For the same compound, the Potency result in experiment [19] is “inactive”. Also, the compound was called inactive in [18], in experiment [10], in [11] and in experiment [16].
In the case of `O=CNC(N1CCN(C(NC=O)C(Cl)(Cl)Cl)CC1)C(Cl)(Cl)Cl` (centres undefined), the Potency entry in [1], in experiment [2], in experiment [3], in experiment [4], in [6] and in experiment [7] was “inactive” in each case. Moreover, the Potency result (in the experiment with Aromatase (Homo sapiens); in experiment [8]; in [9]; in experiment [12]; in [13]; in [14]) was “inactive” each time. The Potency entry in experiment [19] and in experiment [17] was “inactive” each time. Further, the activation in experiment [5] (at 70.3 µM (top of the series)) was -11.3%. For the same compound, the call in [10] and in experiment [11] was inactive.
